Experimental findings from PubChem BioAssay AID463116 (University of Pittsburgh Molecular Library Screening Center, 2010) are described below.

What is called inhibition is the relative decrease from the control value, in per cent.

Among all 1,000 compounds or so, about 710 (71%) were called active. Inconclusive results (about 7%) are left out.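 Rule for the calls: active = inhibition of receptor movement into the nucleus at or above a set limit in both runs, with normal cell brightness and cell count; inconclusive = limit reached in only one run, brightness and count normal; inactive = the rest.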 So high a share suggests a set chosen from earlier hits. A selection follows.

The nature of the assay: dynein cargo transport inhibitors, GR-EGFP translocation, confirmation, imaging, high-content imaging, GR-EGFP cells (AID 463116).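 For inhibition: dexamethasone at 1 µM final in well for 30 min; nuclear minus cytoplasmic GR-EGFP mean intensity difference in channel 2.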 To be noted: 3617.4 GR-EGFP nuclear translocation imaging, dexamethasone-induced, at 20 µM; inhibition: stronger effect = higher value; z-score: measured here: cell count per field.
With `CCC1=C/C(=C\c2ccc3c(c2)OCO3)C(=O)S1`, the inhibition was 30.5% (inactive) and the z-score worked out at 0.474.

For `Cc1cc(C)nc(S/C=C/C(=O)c2ccccc2)n1`, the inhibition is 68.4% (active) and the z-score amounted to 1.05.

Consider `O=C1C=C(c2ccc(Cl)cc2)C(=O)N1Nc1ccccc1`, for which the inhibition is 81% (active) and the z-score worked out at 1.03.

On to `Cc1cc(-c2n[nH]c(=S)n2/N=C/C(Br)=C/c2ccccc2)n[nH]1`, for which the inhibition is 80.8% (active) and the z-score was 0.326.

On to `CCOC(=O)C(=Cc1ccccc1OC)C(=O)OCC`, for which the inhibition was 82.2% (active) and the z-score amounted to 0.778.

Regarding `CCN1/C(=C/c2ccc3ccc(C)cc3[n+]2CC)Sc2ccccc21`, the inhibition was 99.7% (active) and the z-score is 0.0317.

Consider `CC1=C/C(=N\OS(=O)(=O)c2ccccc2)C=CC1=O`, for which the inhibition is 85.1% (active) and the z-score came out at 0.68.

For the molecule `C=CS(=O)c1sc(Cl)c(N2CCOCC2)c1[N+](=O)[O-]` (stereo unspecified), the inhibition was 83.2% (active) and the z-score was found to be -0.577.

Turning to `CC1CCN(C(=O)c2ccc(S(=O)(=O)Cc3cc(F)ccc3F)c([N+](=O)[O-])c2)CC1`, the inhibition is 37.2% (inactive) and the z-score was determined as 0.248.

`Cc1cc(C)c2c3c(sc2n1)C(c1ccccc1)C(C#N)=C(N)O3` (stereo unspecified): the inhibition was 23.6% (inactive) and the z-score was 0.166.

In the case of `COc1ccc(C(CCN(Cc2ccc(OC)c(OC)c2)C(=O)CCl)c2ccccc2)cc1` (stereo unspecified), the inhibition was 90.9% (active) and the z-score is -0.513.

As for `Cc1[nH]c(=O)c(C(=O)/C=C/c2ccccc2)c2c1CCCC2`, the inhibition was 71.9% (active) and the z-score came to 0.213.

Turning to `COC(=O)/C=C\C(=O)Nc1cccc([N+](=O)[O-])c1`, the inhibition was 77.7% (active) and the z-score was determined as -1.06.

Turning to `COc1ccc(-c2csc3nc(-c4ccccc4F)oc(=O)c23)cc1OC`, the inhibition is 76.8% (active) and the z-score was 0.201.

For the molecule `O=C(Nc1ccccc1)c1nnsc1S(=O)(=O)c1ccc(Cl)cc1`, the inhibition was 38.8% (inactive) and the z-score came out at -5.42.

With `COc1ccc(-c2cc(C(F)(F)F)nc(S(C)(=O)=O)n2)cc1OC`, the inhibition was 51.4% (active) and the z-score was 0.253.

`Clc1cccc(-c2nc3nc4ccccc4nc3n2Cc2ccco2)c1`: the inhibition is 12.8% (inactive) and the z-score came out at 0.105.

Consider `O=C1/C(=C\c2cccnc2)CN(Cc2ccccc2)C/C1=C\c1cccnc1`, for which the inhibition was 81.1% (active) and the z-score stood at 0.0646.

Consider `Cc1cccc2cc3c(N)c(C(=O)N4CCCc5ccccc54)sc3nc12`, for which the inhibition was 97.1% (active) and the z-score was found to be -0.357.

In the case of `O=S1(=O)CCC(NC(=S)SCc2ccccc2Br)C1` (stereo unspecified), the inhibition was 67.1% (active) and the z-score stood at -0.249.

Regarding `Cc1cccc(Oc2c([N+](=O)[O-])c(=O)n(C)c3ccccc23)c1`, the inhibition is 65.6% (active) and the z-score came to 0.355.

For the molecule `Oc1c(C=Nc2cccc3nsnc23)ccc2ccccc12`, the inhibition was 23.9% (inactive) and the z-score is 0.36.

Turning to `Nc1ccccc1SC(C[N+](=O)[O-])c1ccccc1` (stereo unspecified), the inhibition was 71.2% (active) and the z-score worked out at -0.448.

As for `COc1cc2c(cc1O)C(SC)=NC(C)(C)C2`, the inhibition is 79.1% (active) and the z-score was found to be 0.013.

In the case of `Cc1cc(C(=O)NCCc2ccc(Cl)cc2)n(-c2ccccc2)n1`, the inhibition was 16.2% (inactive) and the z-score is 0.17.

As for `CC1(C)CCSC(/C=C/c2ccccc2)=N1`, the inhibition is 90.7% (active) and the z-score was found to be -0.988.

As to `CCN(CC)c1ccc2oc(=O)c(C)nc2c1`, the inhibition is 82.6% (active) and the z-score turned out to be 0.353.

For `O=C(CCl)N(Cc1cccc([N+](=O)[O-])c1)c1cccc(Cl)c1`, the inhibition was 84.8% (active) and the z-score was found to be 0.159.

On to `O=[N+]([O-])c1cc(S(=O)(=O)CCCN2CCOCC2)ccc1F`, for which the inhibition was 80.5% (active) and the z-score worked out at 0.409.

For `O=C(/C=C/Sc1ncn[nH]1)c1ccc(Cl)cc1`, the inhibition is 69.1% (active) and the z-score was 0.228.

As to `Nc1c(C(=O)c2cccs2)sc2nsc(SCCN3CCCCC3)c12`, the inhibition is 91.8% (active) and the z-score is 0.159.

With `Cn1c(=O)c([N+](=O)[O-])c(Oc2ccccc2)c2ccccc21`, the inhibition is 77.8% (active) and the z-score was 0.222.

Take `COc1ccc(NC(=O)/C(Cl)=C(/Cl)S(=O)Cc2ccc(C)cc2)cn1` (stereo unspecified): the inhibition was 76.8% (active) and the z-score was 0.179.

Consider `CC(C)(C)C1C/C(=C/c2ccco2)C(=O)/C(=C/c2ccco2)C1` (stereo unspecified), for which the inhibition was 184% (inactive) and the z-score came to 0.226.

Turning to `O=C(CCl)Nc1cccc(CP(=O)(c2ccccc2)c2ccccc2)c1`, the inhibition is 63.6% (active) and the z-score amounted to 0.239.

As to `C[C@@H]1C[C@@H]2O[C@H]2/C=C\C=C\C(=O)Cc2c(Cl)c(O)cc(O)c2C(=O)O1`, the inhibition was 90.1% (active) and the z-score was -0.431.

Take `COc1ccc(C(=O)NCC(=O)N/N=C/c2ccc([N+](=O)[O-])o2)cc1OC`: the inhibition was 59.2% (active) and the z-score is -0.0055.

With `N#C/C(=C/c1ccc(N2CCCCC2)o1)C(=O)NCCc1c[nH]c2ccccc12`, the inhibition is 96.8% (active) and the z-score was 0.0808.
